These results are taken from PubChem BioAssay (NCI).

This is part of a sample that, as a whole, favours compounds with a hit. Of some 83,000 tested, about 20% had one in any assay.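 Plates (96-well) were seeded with cells, treated with compound at one concentration, and incubated for 48 hours before percent growth was determined.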 Activity calls are given as the source filed them. How the source made its calls: active means growth percent below 10; inactive means the rest.

The experiment concerns KM12 colon. Nature of the experiment: NCI-60 one-dose screen, 48 h (100 = growth as untreated, 0 = no growth, -100 = all killed). To be noted: 10 µM unless noted.
In the case of `O=C(Nc1nc2ccc(C(F)(F)F)cc2s1)c1cc(Cl)ccc1O`, the growth is 8.91% (active).

Turning to `NC(N)=NC(N)=Nc1cc2ccccc2c2ccccc12`, the growth is 47% (inactive).

As to `CC(=O)Oc1c2c(nc3c1c1ccccc1n3Cc1ccccc1)-c1ccccc1C2`, the growth is 88.7% (inactive).

Regarding `CN1C(=O)c2cc(Cl)nc3c(NC(=O)c4cccc(Cl)c4)c(Cl)c(NC(=O)c4cccc(Cl)c4)c1c23`, the growth is 64.3% (inactive).

With `CCOCCc1c(O)nc(SC)[nH]c1=O`, the growth is 101% (inactive).

Regarding `COc1ccc2[nH]c(=O)c(/C=C/C(=O)/C=C/c3ccc(O)c(OC)c3)cc2c1`, the growth is -45% (active).

Take `CCOC(=O)c1c(C)nc2c(c1N)/C(=C/c1cccs1)C(=O)N2Cc1ccccc1`: the growth is 40.5% (inactive).

For `O=C(CCc1nnc2sc(OCc3ccccc3)nn12)c1nc2ccc([N+](=O)[O-])cc2[nH]1`, the growth was 95.7% (inactive).

Consider `COc1ccc2c(c1)Oc1nc(N)c(C#N)c(N)c1C2Sc1ccc(O)cc1` (configuration not stated), for which the growth was 97.9% (inactive).

On to `O=C(Nc1nccs1)c1noc2ccccc12`, for which the growth is 94.3% (inactive).

Take `Cc1cccc(C)c1NCc1nnc(-c2ccco2)o1`: the growth was 91.6% (inactive).

With `CCOC(=O)C1=C(C)n2nc(CC#N)c(C#N)c2NC1c1ccc(Cl)cc1` (configuration not stated), the growth was 85.4% (inactive).

Turning to `CCOc1ccccc1C(=O)/C=C/c1cc2ccccc2[nH]c1=O`, the growth was -45.3% (active).

Take `COc1cc(NC(=O)Nc2cnc(Nc3ccc(N4CCOCC4)cc3)nc2Oc2ccc(F)cc2)cc(OC)c1`: the growth was 92.4% (inactive).

Turning to `Cc1cc(Cl)cc(CN(Cc2ccccc2)Cc2c(O)ccc3ccccc23)c1O`, the growth is 99.9% (inactive).

Turning to `NC[C@@H]1CCN(c2cc3c(cc2F)c(=O)n(N)c(=O)n3Cc2ccc(-c3ccccc3)cc2)C1`, the growth was 96.9% (inactive).

As to `O=C(/C(=C/c1ccc([N+](=O)[O-])cc1)SCc1ccc(F)cc1)c1ccc(Cl)cc1`, the growth is 19.5% (inactive).

On to `COc1ccc(Cl)c([N+](=O)[O-])c1`, for which the growth was 102% (inactive).

`COc1cc(C)ccc1Oc1nc(Nc2ccc(N3CCOCC3)cc2)ncc1N=Cc1cc(C(F)(F)F)cc(C(F)(F)F)c1`: the growth was 55.3% (inactive).

With `c1ccc(-c2cn3ccnc3c(-c3ccc4c(c3)ncn4C3CCCCC3)n2)cc1`, the growth is 94.3% (inactive).

As to `Nc1c(C(=O)Nc2cccc3ccccc23)sc2nc3c(cc12)COCC3`, the growth is 40.7% (inactive).

Take `O=C1CCC23OC(C(O)c4ccccc4N12)C1C(Br)=NOC13` (configuration not stated): the growth was 103% (inactive).

Turning to `O=Cc1[nH]c(Sc2ccccc2)c2ccccc12`, the growth was 81.2% (inactive).

For `CCOC(=O)c1sc(/N=C2\NC(=O)/C(=C/c3ccc(N4CCN(C)CC4)cc3)S2)nc1C`, the growth was 95.4% (inactive).

Regarding `COc1cc(C2=NN(c3ccccc3)C(c3cccc(Nc4ccnc5cc(C(F)(F)F)ccc45)c3)C2)cc(OC)c1OC` (configuration not stated), the growth was 88.1% (inactive).

For the compound `COc1ccc(-c2cc(-c3nnc(SCC(=O)Nc4ccc(/C(C)=N\O)cc4)n3-c3ccccc3)c3cc(OC)ccc3n2)cc1`, the growth was 61.1% (inactive).

Turning to `COc1ccc(OCC(=O)OC(C)C)cc1`, the growth is 93.8% (inactive).

Turning to `CC1=C(CCCOC(=O)NCCCl)C2=C(C)C3(CC3)[C@@](C)(O)C(=O)C2=C1`, the growth is 79.2% (inactive).

Consider `Nc1ccccc1NS(=O)(=O)c1ccc(Cl)cc1`, for which the growth is 100% (inactive).

Consider `N#Cc1ccc(C2C3=C(CCCC3=O)OC3=C2C(=O)c2ccccc2C3=O)cc1` (configuration not stated), for which the growth was 89.8% (inactive).

Take `C=CCn1c(SCC(=O)Nc2ccc(C(=O)/C=C/c3cc(OC)c(OC)c(OC)c3)cc2)nnc1-c1ccccc1`: the growth is 54.4% (inactive).

Consider `NS(=O)(=O)c1ccc(C2C3=C(CCCC3=O)OC3=C2C(=O)c2ccccc2C3=O)cc1` (configuration not stated), for which the growth was -29.1% (active).

On to `COc1ccc2nc3nc4ccc[nH]c4cc3c2c1`, for which the growth was 52.1% (inactive).

Turning to `COc1ccc(Nc2nc(SCC(C)C)nc(-c3ccc(F)cc3)c2C#N)cc1`, the growth is 44.4% (inactive).

On to `NC(=O)CN1C(=O)c2ccccc2C1=O`, for which the growth was 103% (inactive).

Consider `COc1cccc(C(=O)OCCn2nc3c4c(cccc42)C(=O)c2ccccc2-3)c1O`, for which the growth was 29% (inactive).

As to `c1ccc(-c2n(Cc3ccc4ccccc4n3)cc[n+]2Cc2ccc3ccccc3c2)cc1`, the growth was -38.5% (active).
